Compound activity from PubChem.
Pf apPOL inh – Pf-apPOL DNA polymerase inhibition; 210,000 compounds, 0.25% hits; inhibition, % at 10 µM; Recombinant Pf-apPOL, molecular beacon fluorescence, 1.5 h
mHTT-CaM PPI inh – disrupts binding of mutant huntingtin to calmodulin; AlphaScreen His-mHTT/GST-CaM binding, luminescence; AID 1671202; inhibition, % at 15 µM; 190,000 compounds, 3.6% hits; P42858;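 further: 0% = both proteins with DMSO and 100% = one protein alone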
Target sequence (P42858 whole entry, looked up, stated change not applied): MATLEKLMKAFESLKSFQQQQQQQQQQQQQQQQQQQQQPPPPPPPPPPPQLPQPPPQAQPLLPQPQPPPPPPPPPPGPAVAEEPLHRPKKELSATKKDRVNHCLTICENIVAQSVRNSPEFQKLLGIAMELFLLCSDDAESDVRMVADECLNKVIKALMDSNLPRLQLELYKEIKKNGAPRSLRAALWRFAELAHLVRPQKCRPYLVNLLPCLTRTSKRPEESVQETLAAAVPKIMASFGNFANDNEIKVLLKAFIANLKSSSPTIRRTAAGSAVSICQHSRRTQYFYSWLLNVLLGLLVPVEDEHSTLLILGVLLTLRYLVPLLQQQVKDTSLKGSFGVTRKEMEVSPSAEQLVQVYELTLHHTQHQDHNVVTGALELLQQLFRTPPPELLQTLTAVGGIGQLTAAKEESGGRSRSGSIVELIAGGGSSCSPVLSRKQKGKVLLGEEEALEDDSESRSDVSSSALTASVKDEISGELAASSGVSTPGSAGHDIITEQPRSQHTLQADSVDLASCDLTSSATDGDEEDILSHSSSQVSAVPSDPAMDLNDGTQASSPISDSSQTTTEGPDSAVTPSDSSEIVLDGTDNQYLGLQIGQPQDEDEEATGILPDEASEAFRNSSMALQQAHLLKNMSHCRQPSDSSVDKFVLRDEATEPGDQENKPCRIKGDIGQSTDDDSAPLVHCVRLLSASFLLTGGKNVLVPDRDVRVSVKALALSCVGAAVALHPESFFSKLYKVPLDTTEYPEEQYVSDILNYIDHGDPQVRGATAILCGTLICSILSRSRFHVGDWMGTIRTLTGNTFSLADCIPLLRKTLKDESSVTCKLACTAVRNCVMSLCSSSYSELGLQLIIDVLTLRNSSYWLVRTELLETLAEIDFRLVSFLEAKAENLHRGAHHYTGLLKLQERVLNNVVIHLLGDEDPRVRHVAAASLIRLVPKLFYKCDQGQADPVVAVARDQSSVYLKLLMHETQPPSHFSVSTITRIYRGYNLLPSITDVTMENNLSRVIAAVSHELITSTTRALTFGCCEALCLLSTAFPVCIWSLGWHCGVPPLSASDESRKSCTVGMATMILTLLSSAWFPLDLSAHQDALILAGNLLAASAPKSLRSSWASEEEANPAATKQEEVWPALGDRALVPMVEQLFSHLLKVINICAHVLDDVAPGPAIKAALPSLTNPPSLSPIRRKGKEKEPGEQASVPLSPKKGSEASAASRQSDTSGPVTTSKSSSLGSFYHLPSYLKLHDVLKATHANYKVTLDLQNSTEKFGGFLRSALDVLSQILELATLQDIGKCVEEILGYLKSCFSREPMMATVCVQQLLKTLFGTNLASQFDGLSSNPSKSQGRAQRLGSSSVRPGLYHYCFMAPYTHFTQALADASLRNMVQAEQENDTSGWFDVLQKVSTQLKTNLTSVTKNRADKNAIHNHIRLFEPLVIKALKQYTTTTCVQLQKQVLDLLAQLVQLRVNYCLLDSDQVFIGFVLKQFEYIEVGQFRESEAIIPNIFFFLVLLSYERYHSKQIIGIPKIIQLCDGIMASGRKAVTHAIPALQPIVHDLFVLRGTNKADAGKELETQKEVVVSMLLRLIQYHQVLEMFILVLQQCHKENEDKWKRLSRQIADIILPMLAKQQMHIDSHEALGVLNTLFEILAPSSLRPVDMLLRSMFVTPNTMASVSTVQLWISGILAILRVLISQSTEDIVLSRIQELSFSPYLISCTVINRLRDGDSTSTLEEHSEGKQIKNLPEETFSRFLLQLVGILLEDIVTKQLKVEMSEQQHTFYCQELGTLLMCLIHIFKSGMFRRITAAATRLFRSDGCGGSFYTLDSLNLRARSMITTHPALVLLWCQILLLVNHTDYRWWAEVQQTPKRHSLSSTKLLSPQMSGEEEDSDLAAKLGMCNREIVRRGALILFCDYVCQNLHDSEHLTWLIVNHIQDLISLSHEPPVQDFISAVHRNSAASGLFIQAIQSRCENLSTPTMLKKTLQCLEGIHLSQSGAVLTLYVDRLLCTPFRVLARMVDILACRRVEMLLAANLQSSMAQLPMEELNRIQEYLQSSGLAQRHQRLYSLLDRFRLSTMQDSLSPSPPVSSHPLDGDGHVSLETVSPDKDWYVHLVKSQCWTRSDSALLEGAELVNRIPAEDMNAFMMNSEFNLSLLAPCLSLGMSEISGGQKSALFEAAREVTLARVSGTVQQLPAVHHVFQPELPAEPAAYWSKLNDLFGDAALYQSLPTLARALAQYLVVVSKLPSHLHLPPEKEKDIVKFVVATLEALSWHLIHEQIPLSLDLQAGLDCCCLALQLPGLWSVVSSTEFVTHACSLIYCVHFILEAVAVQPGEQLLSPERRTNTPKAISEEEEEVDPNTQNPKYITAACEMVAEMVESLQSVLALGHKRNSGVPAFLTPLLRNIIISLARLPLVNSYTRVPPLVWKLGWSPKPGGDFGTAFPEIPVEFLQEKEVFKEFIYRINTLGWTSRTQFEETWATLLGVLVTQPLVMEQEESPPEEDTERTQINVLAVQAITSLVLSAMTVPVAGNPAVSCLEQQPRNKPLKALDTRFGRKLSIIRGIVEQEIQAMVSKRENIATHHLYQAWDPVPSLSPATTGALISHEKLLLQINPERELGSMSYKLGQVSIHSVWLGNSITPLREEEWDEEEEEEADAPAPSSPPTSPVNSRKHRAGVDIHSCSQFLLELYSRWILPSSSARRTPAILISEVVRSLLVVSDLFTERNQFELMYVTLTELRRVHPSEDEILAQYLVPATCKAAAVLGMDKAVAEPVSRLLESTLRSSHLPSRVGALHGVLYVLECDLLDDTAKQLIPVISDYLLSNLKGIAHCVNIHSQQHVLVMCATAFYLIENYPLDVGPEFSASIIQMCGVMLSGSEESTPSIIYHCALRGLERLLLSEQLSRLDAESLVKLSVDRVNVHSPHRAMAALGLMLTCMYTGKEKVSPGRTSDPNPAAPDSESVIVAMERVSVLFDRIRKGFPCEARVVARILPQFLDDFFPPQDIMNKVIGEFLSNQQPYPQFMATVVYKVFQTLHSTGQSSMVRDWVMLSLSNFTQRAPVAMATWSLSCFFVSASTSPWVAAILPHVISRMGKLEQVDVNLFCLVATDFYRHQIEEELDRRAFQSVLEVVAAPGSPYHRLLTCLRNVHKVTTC
* marks the source's active call; other numbers are inactive results; i = inactive; . = no result given. Most compounds without a hit are left out; they make up all but 3.5% or so of the library. No stated cut-off is given here; in the data, active means inhibition above about 50%; inactive means the rest.

SMILES | Pf apPOL inh | mHTT-CaM PPI inh
COc1cc2c(cc1NCc1ccccn1)oc1ccccc12 | -4 | 15
Cc1ccc(C2CC(C(F)(F)F)n3ncc(C(=O)Nc4ccccc4C)c3N2)cc1 (centres undefined) | 0 | 18
Cc1cc2ccccc2n1CCNC(=O)c1ccccc1C(F)(F)F | 3 | 15
CN1C(=O)C(O)(CC(=O)c2ccc(F)cc2)c2ccccc21 (centres undefined) | -3 | -3
O=C(O)CCCNC(=O)/C(=C\c1ccc2c(c1)OCO2)NC(=O)c1ccccc1Br | -1 | -1
O=C(NC(N1CCCCC1)C(Cl)(Cl)Cl)c1ccccc1Cl (centres undefined) | 2 | -10
COc1ccc(NC(=O)CN(C)S(=O)(=O)c2ccc3[nH]c4c(c3c2)CCCC4)cc1 | -3 | 56*
O=C(c1ccoc1)N1CCCC(c2ccnc(Nc3cccc(F)c3)n2)C1 (centres undefined) | -2 | 72*
COc1ccc(C2/C=C\CN[C@@H](Cc3ccccc3)C(=O)N2Cc2ccc(F)cc2)cc1 (some centres undefined) | 0 | 64*
COC(=O)C=C(Oc1cccc(C(F)(F)F)c1)C(=O)OC | -4 | .
COCCn1cc2c3c(cccc31)CN(C(=O)COc1ccccc1)CC2 | -1 | 55*
CCNc1cc(N2CCC(CCC(=O)Nc3ccc(OC)c(OC)c3)CC2)ncn1 | -1 | 8
Cc1cc(Sc2ncnc(N)c2[N+](=O)[O-])nc(C)n1 | -1 | -2
N#C/C(=C\c1ccc2c(c1)OCO2)c1[nH]nc(N)c1C#N | -3 | 20
O=c1[nH]c2ccc(N=Cc3cc(O)ccc3Br)cc2[nH]1 | -3 | 9
CC(C)(C)C1CCC2(CC1)NC(=O)N(CC(=O)N1CCOCC1)C2=O (centres undefined) | 2 | 3
O=[N+]([O-])c1cccc(/C=C/c2nc(C=Nc3ccccc3Br)c(O)o2)c1 | 1 | -1
C=CCNC(=O)COc1ccc(Br)cc1C | 4 | -10
COc1ccc(C2=NOC(C(=O)Nc3ccc4c(c3)OCO4)C2)cc1OC (centres undefined) | -1 | 55*
Cc1ccc(S(=O)(=O)N=Cc2ccc(F)cc2)cc1 | 0 | 23
CCOc1ccc(NC(=O)C(C)Sc2nnc(-c3cccc(OCC)c3)n2C)cc1 (centres undefined) | -6 | 9
COc1cccc(Nc2ccc(-c3ccccc3)nn2)c1 | -6 | .
CCCCC[C@@H](C)N1C[C@@H](COCc2ccccc2)Oc2cc(N3CCC[C@@H]3CO)ccc2S1(=O)=O | -6 | 22
COCCCNC(=O)c1cnn2c(C)c(Cc3ccc(Cl)cc3)c(C)nc12 | -14 | 90*
CC1CCCC(Nc2ccc(N3C(=O)C4C5C=CC(C5)C4C3=O)cc2[N+](=O)[O-])C1C (centres undefined) | -19 | 55*
SMILES | Pf apPOL inh | mHTT-CaM PPI inh
OCCn1c(-c2ccc(I)cc2)csc1=Nc1cccc(Cl)c1 | 4 | 80*
Cc1c(C)n(CC(O)CN2CCCCCC2)c2ccccc12 (centres undefined) | -8 | 10
O=C(CC1CCN(C(=O)c2ccccc2Cl)CC1)NCc1ccccc1F | 0 | -7
Fc1ccc(N2CCN(c3ncnc4c3cnn4-c3ccccc3)CC2)cc1 | -4 | -11
COc1ccc(Nc2nc(-c3ccc(F)cc3F)cs2)cc1 | -2 | 4
N#Cc1c(SCC(=O)NC2CC2)sc2c(O)cc(=O)[nH]c12 | . | -4
CCCC1CCC2(CCCN2CCOC(=O)Nc2cccc(Cl)c2)CC1 (centres undefined) | -7 | 95*
Oc1ccccc1C1OC2CCCCC2C2=CCCCC21 (centres undefined) | -7 | -8
CN(C)CCC(c1ccc(Cl)cc1)c1ccccn1 (centres undefined) | -8 | .
O=C(CSc1ccc2nnc(-c3ccccn3)n2n1)NCc1ccc2c(c1)OCO2 | 5 | 24
CC(=O)Nc1ccc(N2C(=O)CC(NCCc3ccccn3)C2=O)cc1 (centres undefined) | -15 | 54*
O=C(Nc1ccc(NC(=O)c2cccs2)c(Cl)c1)c1ccccc1 | 0 | -2
CCC1=NN(C(=O)COc2ccc(Cl)c(C)c2)C(O)(C(F)(F)F)C1 (centres undefined) | -16 | 94*
CC(=O)Nc1ccc(S(=O)(=O)Nc2ccc(C)cc2[N+](=O)[O-])cc1 | 0 | 51*
CC(=NN=C(N)SCc1cc(F)cc2c1OCOC2)c1ccc(C)nc1 | -2 | .
C=C[C@@H]1c2cc(C)ccc2N(S(=O)(=O)c2ccc(C)cc2)[C@H](c2ccc(C(C)(F)F)cc2)C1(C#N)C#N | -6 | 90*
NC(Cn1ccc(C(F)(F)F)n1)=NOC(=O)Nc1ccc(SC(F)(F)F)cc1 | 1 | .
O=C(c1ccccc1)N1CCC(CCNS(=O)(=O)c2cc(F)ccc2F)CC1 | -3 | 49
O=C(O/N=C1\CCSc2ccccc21)c1ccc(F)cc1 | -10 | i
COc1ccc(CC2SC(=Nc3ccccn3)NC2=O)cc1 (centres undefined) | 1 | 1
COc1cc(NC(=O)N2CC3CCCN3c3ccccc32)cc(OC)c1OC (centres undefined) | 4 | 62*
CCOc1cc(C2C3=C(CCCC3=O)NC3=C2C(=O)CCC3)ccc1OCc1cccc(F)c1 | -30 | 75*
O=C(O)c1cccc2c1NC(C(=O)O)C1CC=CC21 (centres undefined) | 4 | 77*
COc1ccc(/C=C2\SC(=O)N(CC(=O)Nc3ccc(F)c(Cl)c3)C2=O)cc1OC | 3 | 46
O=C1OC(c2ccc([N+](=O)[O-])cc2Cl)=N/C1=C/c1ccc2c(c1)OCO2 | 1 | 3
SMILES | Pf apPOL inh | mHTT-CaM PPI inh
NS(=O)(=O)c1ccc(C(=O)Nc2ccc(Nc3ccc(-n4cccn4)nn3)cc2)cc1 | -8 | 95*
COc1cc(O)c(CN2CCCC2)c2oc(-c3ccccc3)cc(=O)c12 | 0 | 3
COCCn1cc2c3c(cccc31)CN(C(=O)c1cc(Cl)ccc1OC)CC2 | 0 | 71*
COCCNC(=O)c1cnn2c(C)c(Cc3cccc(Cl)c3)c(C)nc12 | -12 | 45
Cc1ccc(N=CC=C2OC(C)(C)C(C)(C)O2)cc1 | -1 | 56*
C1=CC2CC1CC21COC(c2ccc3oc4ccccc4c3c2)OC1 (centres undefined) | . | -17
Fc1ccc(Cn2cc(-c3noc(-c4cccc(F)c4)n3)nn2)cc1 | -2 | -17
Cc1cccc(C2=NC3(CCN(CC(=O)Nc4ccc(F)cc4)CC3)NC2=O)c1 | 5 | 69*
CCOc1cc(/C=C2/C(=O)N(c3ccc(C)c(C)c3)N=C2C)cc(I)c1O | -16 | 72*
Cc1ccc(C)c(CN2C(=O)NC3(CCN(C(=O)c4ccccc4F)CC3)C2=O)c1 | -7 | 13
O=[N+]([O-])c1ccc(NN=C(C2CC2)C2CC2)cc1 | . | 2
COc1ccccc1CNC(=O)CSc1nnc2[nH]c3cc(C)cc(C)c3c2n1 | -6 | 33
Cc1sc(NC(=O)COc2ccc(Cl)cc2)nc1-c1ccc2c(c1)NC(=O)CO2 | -7 | 9
CCCCC[C@@H](C)N1C[C@@H](COCc2ccccc2)Oc2cc(N3CC[C@H](O)C3)ccc2S1(=O)=O | -3 | 90*
Cn1nc(C(=O)NCc2ccccc2)c2c1CCN(C(=O)C1CCC1)C2 | -9 | 36
C[C@H]1[C@@H](NC(=O)c2ccc(Cl)c(C(F)(F)F)c2)CC[C@@]23CCCN2C(=O)CCC[C@@H]13 | 0 | 16
